# Experimental data taken from PubChem BioAssay.
# Activity calls are given as the source filed them. Unless noted, the rule behind the calls is not given here.
# Columns and labels:
# [1] = system: Wnt5a (protein binding on small-molecule microarray); experiment: Wnt5a binders on small-molecule microarray, primary screen, biophysical, 635/667 nm fluorescence (AID 1142); conditions: 635 nm fluorescence, higher = more signal;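 note: fluorescence read at 667 nm with signal to noise per printed feature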
# [2] = cell viability in Huh7 cells, primary screen, cytotoxicity control for HCV replication inhibitor project, CellTiter-Glo luminescence, basal, 48 h (AID 1143); conditions: Huh7 HCV replicon, higher = more signal, called active from +8 up or from −8 down;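 note: Huh7 hepatoma cells carrying a hepatitis C replication reporter with no stimulus; test concentration not given here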
# [3] = P. aeruginosa biofilm formation inhibitors, primary screen, PAO1 strain, BacTiter-Glo luminescence, LB-PBS (AID 1144); conditions: 12 h, higher = more signal
# [4] = CREB reporter modulators without forskolin, primary screen, cell-based, PC12, CRE-LacZ reporter, unstimulated (AID 1145); conditions: no forskolin, luminescence, 4.5 h, higher = more signal, called active from +8 up or from −8 down
# [5] = CREB reporter modulators under forskolin, primary screen, cell-based, PC12, CRE-LacZ reporter, forskolin-stimulated (AID 1146); conditions: luminescence, 4.5 h, higher = more signal, called active from +8 up or from −8 down;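 note: PC12 cells with 6xCRE LacZ reporter stimulated by forskolin 10 µM; beta-galactosidase reporter signal reflecting CREB driven transcription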
# [6] = target: Streptavidin (Streptomyces avidinii) (UniProt P22629); experiment: streptavidin binders on small-molecule microarray, primary screen, artefact control for SMM compound annotation, biophysical, 635/667 nm fluorescence (AID 1147); conditions: streptavidin binding, higher = more signal;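 note: signal reflects streptavidin binding to arrayed compounds as a control protein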
# Sequence of Streptavidin (Streptomyces avidinii) (P22629 whole entry, looked up): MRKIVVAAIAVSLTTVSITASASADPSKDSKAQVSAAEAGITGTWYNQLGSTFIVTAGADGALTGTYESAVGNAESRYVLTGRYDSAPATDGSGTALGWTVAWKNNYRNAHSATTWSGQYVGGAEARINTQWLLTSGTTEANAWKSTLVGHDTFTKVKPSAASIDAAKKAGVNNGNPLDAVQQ
# [7] = small-molecule binders of probe aInhba, primary screen, biochemical, small-molecule microarray, 635/667 nm fluorescence (AID 1148); conditions: higher = more signal;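 note: score merges 667nm spot fluorescence with signal-to-noise for antibody binding to printed compounds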
# Torsin-1A (Homo sapiens) [8] = target: Torsin-1A (Homo sapiens) (UniProt O14656); experiment: torsin A binders from cell lysate, primary screen, small-molecule microarray, wild-type, 635/667 nm (AID 1149); conditions: COS7 hTOR1A-WT lysate, 635 nm fluorescence, higher = more signal
# Sequence of Torsin-1A (Homo sapiens) (O14656 whole entry, looked up): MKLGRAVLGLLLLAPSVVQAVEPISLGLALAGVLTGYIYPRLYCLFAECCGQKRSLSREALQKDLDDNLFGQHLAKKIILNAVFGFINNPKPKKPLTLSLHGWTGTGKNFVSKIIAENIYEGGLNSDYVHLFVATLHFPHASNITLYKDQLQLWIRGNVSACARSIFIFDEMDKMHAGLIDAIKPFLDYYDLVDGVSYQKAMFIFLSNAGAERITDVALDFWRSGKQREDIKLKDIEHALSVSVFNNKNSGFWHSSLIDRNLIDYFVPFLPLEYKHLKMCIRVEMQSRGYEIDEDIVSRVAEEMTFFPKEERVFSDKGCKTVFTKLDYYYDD
# Torsin-1A (Homo sapiens) [9] = target: Torsin-1A (Homo sapiens) (UniProt O14656); experiment: small-molecule binders of mutant TOR1A in lysate, primary screen, cell lysate, small-molecule microarray, COS7 lysate, 635/667 nm fluorescence (AID 1150); conditions: COS7 hTOR1A mutant lysate, 635 nm fluorescence, higher = more signal;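 note: score pools 667 nm emission and signal to noise measuring lysate protein binding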
# [10] = system: Sonic hedgehog protein (Shh); experiment: small-molecule binders of Shh protein, primary screen, biochemical, small-molecule microarray, 635/667 nm fluorescence (AID 1151); conditions: small-molecule microarray binding, 635 nm fluorescence; higher = more signal;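 note: Shh protein binding to compounds spotted on small-molecule microarray slides; score combines spot fluorescence intensity with signal-to-noise across triplicate slides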
# [11] = E. coli DRC41 culture turbidity changes, primary screen, E. coli filamentation inducer project, strain DRC41, OD650, 48 h (AID 1152);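 note: E. coli MC1000 strain DRC41 lacking acrAB efflux pump and sulA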; conditions: E. coli DRC41 (acrAB sulA), higher = more signal, called active from +8 up or from −8 down
# [12] = small-molecule binders of probe aLefty1, primary screen, biochemical, small-molecule microarray, 635/667 nm fluorescence (AID 1153); conditions: higher = more signal;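 note: score merges spot fluorescence with signal-to-noise ratio from the scanned slide images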
# [13] = PSAC antagonists in infected red cells, primary screen, cell-based, P. falciparum Indochina, OD700, 1 h (AID 1154); conditions: P. falciparum Indochina infected RBC osmotic lysis, higher = more signal, called active from +8 up or from −8 down
# [14] = PSAC antagonists in infected red cells, primary screen, cell-based, P. falciparum Indochina, OD700, 2 h (AID 1155);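 note: lysis reports solute entry through the parasite surface anion channel PSAC; channel blockers reduce lysis of infected cells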; conditions: P. falciparum Indochina infected erythrocytes, osmotic lysis OD700; higher = more signal, called active from +8 up or from −8 down
# [15] = osmotic lysis modulators in infected erythrocytes, primary screen, PSAC antagonist project, cell-based, P. falciparum Indochina, OD700, 3 h (AID 1156); conditions: higher = more signal, called active from +8 up or from −8 down
# [16] = PSAC antagonists in infected red cells, primary screen, cell-based, P. falciparum Indochina, OD700, 18 h (AID 1157); conditions: P. falciparum Indochina infected erythrocytes, osmotic lysis OD700, 18 h; higher = more signal, called active from +8 up or from −8 down
# [17] = modulators of S6 phosphorylation in cells, primary screen, cell-based, A549, cytoblot, luminescence, serum-stimulated (AID 1158); conditions: A549 phospho-S6 cytoblot, 5 h, higher = more signal;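 note: serum-stimulated A549 lung adenocarcinoma cells; signal is phosphorylated S6 detected by cytoblot immunostaining with HRP secondary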
# [18] = target: NADPH oxidase 2 (Homo sapiens) (UniProt P04839); experiment: NOX2-dependent H2O2 signal modulators, primary screen, NOX inhibitor project, cell-based, HEK293-NOX2, PMA-stimulated, Amplex Red fluorescence (AID 1159); conditions: 45 min, higher = more signal, called active from +8 up or from −8 down; note: test concentration not given here
# Sequence of NADPH oxidase 2 (Homo sapiens) (P04839 whole entry, looked up): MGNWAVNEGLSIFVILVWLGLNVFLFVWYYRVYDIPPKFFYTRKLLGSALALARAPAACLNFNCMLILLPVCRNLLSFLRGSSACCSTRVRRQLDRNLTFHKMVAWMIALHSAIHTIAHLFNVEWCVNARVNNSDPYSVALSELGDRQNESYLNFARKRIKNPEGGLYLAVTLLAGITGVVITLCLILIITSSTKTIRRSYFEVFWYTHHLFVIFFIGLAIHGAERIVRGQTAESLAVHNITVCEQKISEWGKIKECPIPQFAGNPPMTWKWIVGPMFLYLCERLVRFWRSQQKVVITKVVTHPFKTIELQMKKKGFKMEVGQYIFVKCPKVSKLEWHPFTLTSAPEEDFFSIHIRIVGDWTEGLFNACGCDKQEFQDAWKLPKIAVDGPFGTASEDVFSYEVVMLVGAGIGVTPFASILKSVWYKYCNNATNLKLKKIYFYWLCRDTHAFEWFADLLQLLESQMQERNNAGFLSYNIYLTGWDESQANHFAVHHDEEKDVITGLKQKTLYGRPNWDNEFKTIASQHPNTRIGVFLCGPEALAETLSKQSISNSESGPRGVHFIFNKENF
# [19] = target: NADPH oxidase 4 (Homo sapiens) (UniProt Q9NPH5); experiment: NOX4-dependent H2O2 signal modulators, primary screen, NOX inhibitor project, cell-based, HEK293-NOX4, tetracycline-induced, Amplex Red fluorescence (AID 1160); conditions: 45 min, higher = more signal, called active from +8 up or from −8 down
# Sequence of NADPH oxidase 4 (Homo sapiens) (Q9NPH5 whole entry, looked up): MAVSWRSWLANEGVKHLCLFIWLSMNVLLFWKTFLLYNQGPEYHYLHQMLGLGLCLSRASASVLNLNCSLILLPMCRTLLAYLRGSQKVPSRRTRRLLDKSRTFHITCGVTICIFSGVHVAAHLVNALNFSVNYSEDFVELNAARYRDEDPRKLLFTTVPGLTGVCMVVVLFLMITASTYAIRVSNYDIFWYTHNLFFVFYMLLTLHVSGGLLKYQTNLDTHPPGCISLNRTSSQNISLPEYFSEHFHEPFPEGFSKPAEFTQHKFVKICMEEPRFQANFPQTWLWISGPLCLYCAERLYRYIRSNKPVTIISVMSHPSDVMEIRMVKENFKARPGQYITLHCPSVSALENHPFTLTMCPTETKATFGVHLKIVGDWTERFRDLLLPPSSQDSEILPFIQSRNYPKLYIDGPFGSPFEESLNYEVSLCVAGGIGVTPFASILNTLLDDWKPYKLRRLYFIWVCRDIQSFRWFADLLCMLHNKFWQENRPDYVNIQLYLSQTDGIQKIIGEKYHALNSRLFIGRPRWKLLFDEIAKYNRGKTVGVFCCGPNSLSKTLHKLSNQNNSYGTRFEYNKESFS
# [20] = target: NADPH oxidase 5 (Homo sapiens) (UniProt Q96PH1); experiment: NOX5-dependent H2O2 signal modulators, primary screen, NOX inhibitor project, cell-based, HEK293-NOX5, Amplex Red fluorescence (AID 1161); conditions: HEK293-NOX5, ionomycin, 45 min, higher = more signal
# Sequence of NADPH oxidase 5 (Homo sapiens) (Q96PH1 whole entry, looked up): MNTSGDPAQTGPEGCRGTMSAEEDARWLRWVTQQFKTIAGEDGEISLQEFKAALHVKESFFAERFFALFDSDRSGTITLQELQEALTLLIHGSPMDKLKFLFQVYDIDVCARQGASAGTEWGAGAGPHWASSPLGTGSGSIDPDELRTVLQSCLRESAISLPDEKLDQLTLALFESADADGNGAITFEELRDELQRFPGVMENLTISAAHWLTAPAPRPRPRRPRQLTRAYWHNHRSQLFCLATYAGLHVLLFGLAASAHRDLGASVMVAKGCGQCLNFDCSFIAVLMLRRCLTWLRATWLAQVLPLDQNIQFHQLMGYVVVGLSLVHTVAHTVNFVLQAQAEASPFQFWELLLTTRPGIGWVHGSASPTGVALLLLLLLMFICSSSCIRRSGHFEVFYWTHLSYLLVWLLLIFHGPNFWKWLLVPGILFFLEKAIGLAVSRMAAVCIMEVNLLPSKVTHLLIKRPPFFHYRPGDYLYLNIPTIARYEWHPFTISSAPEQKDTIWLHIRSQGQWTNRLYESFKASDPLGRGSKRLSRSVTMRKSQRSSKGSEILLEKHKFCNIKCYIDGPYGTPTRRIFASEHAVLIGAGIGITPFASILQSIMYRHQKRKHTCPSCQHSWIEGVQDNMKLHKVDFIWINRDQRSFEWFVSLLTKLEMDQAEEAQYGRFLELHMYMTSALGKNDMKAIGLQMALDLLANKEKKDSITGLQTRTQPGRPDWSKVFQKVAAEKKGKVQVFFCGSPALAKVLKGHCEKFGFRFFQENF
Compound,composite z-score [1],z-score [2],z-score [3],z-score [4],z-score [5],composite z-score [6],composite z-score [7],composite z-score (Torsin-1A (Homo sapiens) [8]),composite z-score (Torsin-1A (Homo sapiens) [9]),composite z-score [10],z-score [11],composite z-score [12],z-score [13],z-score [14],z-score [15],z-score [16],z-score [17],z-score [18],z-score [19],z-score [20]
O=C1O[C@H](c2ccccc2)[C@H](c2ccccc2)N2[C@H]1[C@@H](C(=O)N1CCCCCCC1)[C@]1(C(=O)Nc3ccccc31)[C@H]2c1ccc(O)cc1,2.61,-1.21 (inactive),0.387 (inactive),-0.0566 (inactive),-0.599 (inactive),4.14,2.28,3.49,3.61,1.55,-0.0491 (inactive),2.97,0.517 (inactive),0.435 (inactive),-0.882 (inactive),0.19 (inactive),-0.541,-4.42 (inactive),-1.03 (inactive),-3.4
COc1ccccc1CN1C(=O)c2ccccc2[C@@H](C(=O)NCC(C)C)[C@@H]1c1ccc(CO)cc1,0.572,-0.922 (inactive),0.34 (inactive),-0.258 (inactive),-0.992 (inactive),-0.378,-0.145,-0.114,0.526,0.0072,1.08 (inactive),-0.0061,1.12 (inactive),0.157 (inactive),1.23 (inactive),0.206 (inactive),-0.195,1.78 (inactive),-0.496 (inactive),1.67
COc1ccc(C(=O)Nc2ccc(CN3C(=O)[C@]4(O[C@H](CCn5cc([C@H](O)c6ccccc6)nn5)[C@@H]([Si](C)(C)c5ccc(OC)cc5)[C@@H]4C)c4ccccc43)cc2)cc1,-0.0249,-6.51 (inactive),-0.675 (inactive),-0.375 (inactive),-1.22 (inactive),-0.19,-0.0044,0.33,0.223,0.666,-0.372 (inactive),0.193,3.29 (inactive),1.02 (inactive),0.741 (inactive),1.26 (inactive),0.319,0.753 (inactive),0.206 (inactive),2.27
CCCCC(=C=CC[C@H](O)c1cccc(OCCO)c1)C[C@H](O)COCc1ccccc1,-0.122,-1.33 (inactive),-0.295 (inactive),3.54 (inactive),1.04 (inactive),0.206,-0.101,0.139,0.0056,0.508,0.483 (inactive),-0.0984,15.3 (active),2.48 (inactive),0.658 (inactive),1.02 (inactive),0.949,-2.67 (inactive),-1.29 (inactive),-2.41
CC1C=C(CCCO)C=C(C(=O)OCCS(C)(=O)=O)C(C(=O)OCCS(C)(=O)=O)=CN1Cc1cccc(OC(F)(F)F)c1 (stereo not given),0.0382,-0.911 (inactive),-0.846 (inactive),-0.364 (inactive),0.56 (inactive),1.28,0.288,0.887,0.893,-0.0368,-0.311 (inactive),0.304,1.81 (inactive),0.45 (inactive),0.714 (inactive),0.283 (inactive),0.402,-1.97 (inactive),-0.729 (inactive),-1.67
CC(C)(C)OC(=O)CC[C@@]1(C(=O)N2CCCCC2)N=C(c2ccc(OCCCO)cc2)O[C@@H]1c1ccccc1CN=[N+]=[N-],0.34,-1.95 (inactive),0.37 (inactive),0.414 (inactive),-0.284 (inactive),1.07,0.248,1.1,1.22,-0.226,0.502 (inactive),0.549,29.6 (active),25 (active),1.03 (inactive),4.6 (inactive),-0.243,-0.601 (inactive),1.13 (inactive),1.22
O=C(Nc1cc(Br)ccc1C(=O)NCc1cccc(O)c1)c1ccccc1,0.189,-2.32 (inactive),-0.26 (inactive),-0.374 (inactive),-0.334 (inactive),0.827,0.129,0.476,0.533,0.349,1.41 (inactive),0.388,17.5 (active),4.24 (inactive),-0.222 (inactive),2.17 (inactive),-0.645,-1.57 (inactive),-1.69 (inactive),-1.3
C[N+](C)(C)CCCCNC(=O)[C@H]1C[C@H]2C(=O)NCC(=O)N2[C@H]1c1ccc(O)cc1,0.442,0.215 (inactive),-0.895 (inactive),-0.398 (inactive),-0.501 (inactive),0.158,0.106,0.979,0.672,2.14,0.77 (inactive),0.242,0.367 (inactive),0.0681 (inactive),-0.393 (inactive),0.0564 (inactive),-0.0248,-1.51 (inactive),-0.769 (inactive),0.226
CC(C)N1C(=O)c2ccccc2[C@](C)(C(=O)O)[C@@H]1c1ccc(CO)cc1,-0.654,-0.328 (inactive),0.00934 (inactive),-0.206 (inactive),0.552 (inactive),-0.603,-0.148,-1.03,-0.792,-1.02,-0.308 (inactive),0.0451,0.268 (inactive),-0.103 (inactive),0.209 (inactive),0.352 (inactive),0.256,0.229 (inactive),-0.166 (inactive),-1.27
[N-]=[N+]=NCc1ccccc1[C@H]1OC(c2ccc(OCCCO)cc2)=N[C@@]1(Cc1ccccc1)C(N)=O,0.765,-1.18 (inactive),-0.293 (inactive),0.479 (inactive),-1.43 (inactive),2.31,0.278,0.217,0.65,-1.13,0.0183 (inactive),0.174,25.2 (active),15.2 (active),1.79 (inactive),2.75 (inactive),0.534,-0.17 (inactive),1.21 (inactive),1.2
CCCCC(O)C1C=CC2C(=O)N(Cc3ccccc3)C(=O)C2N1n1cnnc1 (stereo not given),0.0687,-4.01 (inactive),-0.372 (inactive),0.519 (inactive),-0.422 (inactive),0.416,-0.0477,0.0569,-0.459,0.22,-1.18 (inactive),0.574,0.706 (inactive),-1.16 (inactive),0.662 (inactive),-1.85 (inactive),1.99,-3.33 (inactive),-2.04 (inactive),-3.3
COC(=O)c1ccc(OC)c(/C=C\CC(CCc2ccccc2)OC(C)=O)c1 (stereo not given),-0.526,-0.785 (inactive),0.245 (inactive),1.04 (inactive),-0.0403 (inactive),0.245,-0.182,-0.813,-0.152,0.482,-0.601 (inactive),-0.456,8.9 (active),0.865 (inactive),-0.297 (inactive),0.0093 (inactive),-0.0781,-0.135 (inactive),0.424 (inactive),-0.983
C[N+](C)(C)CCCC[C@@H]1NC(=O)[C@H]2C[C@@H](C(=O)NCCCCCCN)[C@@H](c3cccc(OCCO)c3)N2C1=O,0.693,0.0395 (inactive),0.406 (inactive),-0.809 (inactive),-0.254 (inactive),1.65,0.794,1.33,1.25,2.04,-0.0261 (inactive),1.29,1.19 (inactive),0.156 (inactive),3.3 (inactive),0.0792 (inactive),-0.161,1.12 (inactive),0.64 (inactive),1.58
COC(=O)[C@H]1N=C(c2ccc(OCCCO)cc2)O[C@H]1c1ccccc1CN=[N+]=[N-],-0.0973,-1.45 (inactive),0.446 (inactive),-0.23 (inactive),-0.785 (inactive),-0.129,0.11,-1.66,-0.8,0.166,0.495 (inactive),0.938,24 (active),7.57 (inactive),1.35 (inactive),1.11 (inactive),-0.221,-0.102 (inactive),1.43 (inactive),0.352
COC(=O)C(CC#Cc1ccc2c(c1)[C@]1(C(=O)N2)[C@H](c2ccc(OCCO)cc2)N2[C@H](c3ccccc3)[C@H](c3ccccc3)OC(=O)[C@H]2[C@@H]1C(=O)O)C(=O)OC,0.138,-0.565 (inactive),-1.11 (inactive),-0.554 (inactive),0.295 (inactive),0.344,0.717,0.477,0.538,0.759,1.55 (inactive),0.685,4.99 (inactive),0.441 (inactive),1.17 (inactive),-0.121 (inactive),0.641,1.18 (inactive),0.0107 (inactive),0.918
C=CC[C@@]1(C(=O)NCC(O)CO)N=C(c2ccc(OCCCO)cc2)O[C@@H]1c1ccccc1 (stereo not given in full),1.19,-0.834 (inactive),0.627 (inactive),0.685 (inactive),-0.458 (inactive),0.145,0.524,0.373,2.47,-0.702,0.529 (inactive),0.366,22.6 (active),4.36 (inactive),1.12 (inactive),0.394 (inactive),-0.0453,0.325 (inactive),1.02 (inactive),1.69
COCCOC(=O)N1C(=O)[C@@]2(c3cc(C#Cc4ccc(OC)cc4)ccc31)[C@H](C(N)=O)[C@H]1C(=O)O[C@H](c3ccccc3)[C@H](c3ccccc3)N1[C@@H]2c1ccc(OCCO)cc1,0.608,-4.52 (inactive),-0.637 (inactive),-0.598 (inactive),-0.164 (inactive),0.741,0.267,0.534,0.424,1.66,0.79 (inactive),1.45,21.2 (active),5.69 (inactive),1.75 (inactive),1.95 (inactive),-0.0813,0.933 (inactive),-0.164 (inactive),1.86
